Data as given in ChEMBL document CHEMBL1961873, “Compounds: GSK PKIS; Assays: Nanosyn kinase panel” (2012).

What was measured:
[1] = target: Mitogen-activated protein kinase 3 (Homo sapiens) (UniProt P27361); details: at 1 µM;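 further: values are mean percent inhibition of MAPK3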
[2] = target: SRSF protein kinase 3 (Homo sapiens) (UniProt Q9UPE1); details: at 0.1 µM
[3] = target: SRSF protein kinase 3 (Homo sapiens) (UniProt Q9UPE1); details: at 1 µM
[4] = target: Mitogen-activated protein kinase 14 (Homo sapiens) (UniProt Q16539); details: at 0.1 µM
Mitogen-activated protein kinase 14 (Homo sapiens), sequence (Q16539 whole entry): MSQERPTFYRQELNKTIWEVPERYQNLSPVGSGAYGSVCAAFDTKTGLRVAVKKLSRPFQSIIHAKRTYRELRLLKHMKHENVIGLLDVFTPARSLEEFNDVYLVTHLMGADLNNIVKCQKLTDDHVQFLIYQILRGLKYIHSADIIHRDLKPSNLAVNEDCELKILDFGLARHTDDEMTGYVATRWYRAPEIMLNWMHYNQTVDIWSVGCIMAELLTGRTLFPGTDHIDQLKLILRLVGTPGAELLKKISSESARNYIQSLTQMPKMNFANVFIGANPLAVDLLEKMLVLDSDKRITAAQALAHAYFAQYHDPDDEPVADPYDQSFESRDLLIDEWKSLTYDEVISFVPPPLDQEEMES

[5] = target: Mitogen-activated protein kinase 14 (Homo sapiens) (UniProt Q16539); details: at 1 µM
[6] = target: Mitogen-activated protein kinase 11 (Homo sapiens) (UniProt Q15759); details: at 0.1 µM
Mitogen-activated protein kinase 11 (Homo sapiens), sequence (Q15759 whole entry): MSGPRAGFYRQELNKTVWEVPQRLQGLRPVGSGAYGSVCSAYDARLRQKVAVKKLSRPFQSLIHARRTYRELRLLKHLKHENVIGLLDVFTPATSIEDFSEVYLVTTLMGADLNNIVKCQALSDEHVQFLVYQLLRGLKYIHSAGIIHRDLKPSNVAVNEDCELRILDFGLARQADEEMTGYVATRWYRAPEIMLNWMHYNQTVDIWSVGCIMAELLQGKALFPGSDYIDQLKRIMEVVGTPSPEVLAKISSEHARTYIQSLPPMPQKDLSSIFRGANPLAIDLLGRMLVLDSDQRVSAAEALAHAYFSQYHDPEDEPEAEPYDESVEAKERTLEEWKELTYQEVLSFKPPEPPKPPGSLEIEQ

[7] = target: Mitogen-activated protein kinase 11 (Homo sapiens) (UniProt Q15759); details: at 1 µM
[8] = target: T1, Mitogen-activated protein kinase 13 (Homo sapiens) (UniProt O15264); details: at 0.1 µM
T1 sequence (whole entry): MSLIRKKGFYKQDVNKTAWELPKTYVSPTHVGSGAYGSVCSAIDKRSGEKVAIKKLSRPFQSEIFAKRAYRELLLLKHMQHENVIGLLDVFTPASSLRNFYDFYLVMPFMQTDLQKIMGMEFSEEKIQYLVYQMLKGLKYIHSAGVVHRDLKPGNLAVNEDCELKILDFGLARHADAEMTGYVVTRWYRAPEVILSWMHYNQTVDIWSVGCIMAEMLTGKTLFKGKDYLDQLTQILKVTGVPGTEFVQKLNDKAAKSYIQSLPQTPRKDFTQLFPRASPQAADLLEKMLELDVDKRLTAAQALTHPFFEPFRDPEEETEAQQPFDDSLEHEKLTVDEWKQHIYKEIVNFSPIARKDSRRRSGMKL

[9] = target: T1, Mitogen-activated protein kinase 13 (Homo sapiens); details: at 1 µM
[10] = target: T2, Mitogen-activated protein kinase 12 (Homo sapiens) (UniProt P53778); details: at 0.1 µM
T2 sequence (whole entry): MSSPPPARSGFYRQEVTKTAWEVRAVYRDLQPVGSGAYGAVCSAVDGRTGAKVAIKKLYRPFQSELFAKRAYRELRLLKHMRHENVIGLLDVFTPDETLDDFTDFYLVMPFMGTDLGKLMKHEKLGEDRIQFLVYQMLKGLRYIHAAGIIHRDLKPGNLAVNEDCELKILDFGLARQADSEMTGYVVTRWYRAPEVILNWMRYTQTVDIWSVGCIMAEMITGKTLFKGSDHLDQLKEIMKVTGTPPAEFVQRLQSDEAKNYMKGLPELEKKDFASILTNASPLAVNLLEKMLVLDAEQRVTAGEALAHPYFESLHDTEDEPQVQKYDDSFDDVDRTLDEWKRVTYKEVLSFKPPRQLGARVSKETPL

[11] = target: T2, Mitogen-activated protein kinase 12 (Homo sapiens); details: at 1 µM
[12] = target: SRSF protein kinase 1 (Homo sapiens) (UniProt Q96SB4); details: at 0.1 µM
SRSF protein kinase 1 (Homo sapiens), sequence (Q96SB4 whole entry, canonical isoform): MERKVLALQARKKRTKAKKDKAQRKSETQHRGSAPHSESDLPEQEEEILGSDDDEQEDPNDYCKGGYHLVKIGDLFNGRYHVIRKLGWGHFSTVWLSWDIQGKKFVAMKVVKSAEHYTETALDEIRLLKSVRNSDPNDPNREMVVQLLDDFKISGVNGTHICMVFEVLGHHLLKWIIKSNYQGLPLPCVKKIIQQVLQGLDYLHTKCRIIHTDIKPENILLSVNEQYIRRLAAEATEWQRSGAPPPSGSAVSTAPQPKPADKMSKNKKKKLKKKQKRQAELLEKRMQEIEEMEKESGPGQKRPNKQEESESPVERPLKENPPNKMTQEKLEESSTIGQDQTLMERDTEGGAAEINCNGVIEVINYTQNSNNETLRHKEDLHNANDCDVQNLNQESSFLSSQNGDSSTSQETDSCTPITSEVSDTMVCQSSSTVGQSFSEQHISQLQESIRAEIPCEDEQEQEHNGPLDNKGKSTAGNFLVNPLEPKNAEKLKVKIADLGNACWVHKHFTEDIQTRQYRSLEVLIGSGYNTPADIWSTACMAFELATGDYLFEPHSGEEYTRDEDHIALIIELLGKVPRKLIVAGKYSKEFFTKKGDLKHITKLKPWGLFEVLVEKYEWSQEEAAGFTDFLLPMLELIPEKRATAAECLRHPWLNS

[13] = target: SRSF protein kinase 1 (Homo sapiens) (UniProt Q96SB4); details: at 1 µM
[14] = target: Phosphatidylinositol 4,5-bisphosphate 3-kinase catalytic subunit alpha isoform (Homo sapiens) (UniProt P42336); details: at 0.1 µM
Phosphatidylinositol 4,5-bisphosphate 3-kinase catalytic subunit alpha isoform (Homo sapiens), sequence (P42336 whole entry, canonical isoform): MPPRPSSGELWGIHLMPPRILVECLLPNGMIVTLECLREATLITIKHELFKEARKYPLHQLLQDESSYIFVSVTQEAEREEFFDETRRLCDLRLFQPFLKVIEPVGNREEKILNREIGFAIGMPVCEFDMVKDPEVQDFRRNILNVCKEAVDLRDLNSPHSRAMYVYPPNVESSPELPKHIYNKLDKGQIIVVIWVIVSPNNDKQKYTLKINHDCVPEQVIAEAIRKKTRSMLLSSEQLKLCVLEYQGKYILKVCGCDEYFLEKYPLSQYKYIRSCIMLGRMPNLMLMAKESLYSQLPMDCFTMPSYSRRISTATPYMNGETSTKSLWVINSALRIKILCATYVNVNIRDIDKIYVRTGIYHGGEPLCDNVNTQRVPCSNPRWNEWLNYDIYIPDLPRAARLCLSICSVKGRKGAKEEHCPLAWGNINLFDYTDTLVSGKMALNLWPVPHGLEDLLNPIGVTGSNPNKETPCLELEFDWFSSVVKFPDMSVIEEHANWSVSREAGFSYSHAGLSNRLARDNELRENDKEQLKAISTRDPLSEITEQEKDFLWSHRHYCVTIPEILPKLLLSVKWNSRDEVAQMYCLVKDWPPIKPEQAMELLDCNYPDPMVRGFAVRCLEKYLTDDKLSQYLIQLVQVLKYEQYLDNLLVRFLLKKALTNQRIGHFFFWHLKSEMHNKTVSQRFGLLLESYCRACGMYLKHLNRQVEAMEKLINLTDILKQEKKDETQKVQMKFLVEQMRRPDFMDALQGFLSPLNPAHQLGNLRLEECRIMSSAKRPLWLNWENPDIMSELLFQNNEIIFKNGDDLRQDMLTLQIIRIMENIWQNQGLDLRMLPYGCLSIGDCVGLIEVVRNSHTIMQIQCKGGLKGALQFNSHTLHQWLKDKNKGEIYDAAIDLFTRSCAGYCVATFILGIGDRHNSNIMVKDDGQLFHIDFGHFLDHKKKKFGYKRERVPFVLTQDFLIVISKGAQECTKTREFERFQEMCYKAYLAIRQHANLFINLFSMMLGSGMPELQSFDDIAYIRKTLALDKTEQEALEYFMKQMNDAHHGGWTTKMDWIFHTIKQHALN

[15] = target: Phosphatidylinositol 4,5-bisphosphate 3-kinase catalytic subunit alpha isoform (Homo sapiens) (UniProt P42336); details: at 1 µM
[16] = target: T3, Phosphatidylinositol 4,5-bisphosphate 3-kinase catalytic subunit delta isoform (Homo sapiens) (UniProt O00329); details: at 0.1 µM
T3 sequence (whole entry): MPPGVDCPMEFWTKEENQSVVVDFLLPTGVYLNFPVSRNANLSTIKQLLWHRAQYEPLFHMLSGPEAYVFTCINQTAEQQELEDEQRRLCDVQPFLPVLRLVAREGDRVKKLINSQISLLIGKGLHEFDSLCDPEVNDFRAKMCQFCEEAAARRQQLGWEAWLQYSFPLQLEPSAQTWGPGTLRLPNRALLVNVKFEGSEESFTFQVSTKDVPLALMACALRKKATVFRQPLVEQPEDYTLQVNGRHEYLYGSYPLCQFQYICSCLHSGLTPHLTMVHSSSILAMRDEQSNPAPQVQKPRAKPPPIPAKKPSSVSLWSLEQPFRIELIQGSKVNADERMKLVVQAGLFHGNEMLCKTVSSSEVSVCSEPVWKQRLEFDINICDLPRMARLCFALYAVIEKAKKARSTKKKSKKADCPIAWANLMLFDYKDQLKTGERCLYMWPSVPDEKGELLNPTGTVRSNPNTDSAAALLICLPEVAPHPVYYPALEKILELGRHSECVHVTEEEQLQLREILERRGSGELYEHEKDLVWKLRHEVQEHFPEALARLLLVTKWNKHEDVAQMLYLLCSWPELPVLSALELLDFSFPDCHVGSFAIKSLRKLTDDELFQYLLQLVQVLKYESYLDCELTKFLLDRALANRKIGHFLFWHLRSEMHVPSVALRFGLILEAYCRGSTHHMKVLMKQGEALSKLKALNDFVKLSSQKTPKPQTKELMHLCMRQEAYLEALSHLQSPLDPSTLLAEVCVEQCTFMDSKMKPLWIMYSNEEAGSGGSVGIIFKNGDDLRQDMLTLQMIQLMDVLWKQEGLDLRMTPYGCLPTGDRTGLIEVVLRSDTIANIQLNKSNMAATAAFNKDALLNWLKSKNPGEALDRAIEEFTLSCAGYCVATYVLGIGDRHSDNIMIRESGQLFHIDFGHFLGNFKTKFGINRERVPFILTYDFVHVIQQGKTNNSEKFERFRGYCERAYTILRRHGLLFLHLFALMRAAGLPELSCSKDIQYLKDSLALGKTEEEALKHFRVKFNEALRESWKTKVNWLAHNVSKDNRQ

[17] = target: T3, Phosphatidylinositol 4,5-bisphosphate 3-kinase catalytic subunit delta isoform (Homo sapiens); details: at 1 µM
[18] = target: Phosphatidylinositol 4-kinase beta (Homo sapiens) (UniProt Q9UBF8); details: at 0.1 µM
Phosphatidylinositol 4-kinase beta (Homo sapiens), sequence (Q9UBF8 2-816 limits assumed): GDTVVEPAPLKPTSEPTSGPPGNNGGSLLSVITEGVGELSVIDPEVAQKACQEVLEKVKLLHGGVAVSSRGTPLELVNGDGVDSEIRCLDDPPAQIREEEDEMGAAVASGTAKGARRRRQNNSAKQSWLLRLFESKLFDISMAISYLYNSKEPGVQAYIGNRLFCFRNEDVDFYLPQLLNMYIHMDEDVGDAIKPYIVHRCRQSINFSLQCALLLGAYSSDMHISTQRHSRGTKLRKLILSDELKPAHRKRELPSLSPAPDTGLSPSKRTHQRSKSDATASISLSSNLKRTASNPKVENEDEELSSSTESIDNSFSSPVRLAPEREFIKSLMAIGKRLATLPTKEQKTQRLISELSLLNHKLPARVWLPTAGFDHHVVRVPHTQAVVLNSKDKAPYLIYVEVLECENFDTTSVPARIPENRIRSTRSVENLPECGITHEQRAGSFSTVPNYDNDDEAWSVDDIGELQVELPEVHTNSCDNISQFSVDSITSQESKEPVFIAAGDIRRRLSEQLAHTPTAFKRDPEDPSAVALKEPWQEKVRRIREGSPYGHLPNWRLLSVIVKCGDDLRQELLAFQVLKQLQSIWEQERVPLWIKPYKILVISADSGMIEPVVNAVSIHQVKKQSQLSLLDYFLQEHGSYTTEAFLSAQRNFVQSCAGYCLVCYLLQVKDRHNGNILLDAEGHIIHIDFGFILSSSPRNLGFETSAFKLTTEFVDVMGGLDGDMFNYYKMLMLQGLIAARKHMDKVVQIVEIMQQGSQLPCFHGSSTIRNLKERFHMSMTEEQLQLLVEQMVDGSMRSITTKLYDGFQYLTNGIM

[19] = target: Phosphatidylinositol 4-kinase beta (Homo sapiens) (UniProt Q9UBF8); details: at 1 µM
[20] = target: Sphingosine kinase 1 (Homo sapiens) (UniProt Q9NYA1); details: at 0.1 µM;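 further: mean percent inhibition of SPHK1 activity, measured within the GSK PKIS screening panel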
Sphingosine kinase 1 (Homo sapiens), sequence (Q9NYA1 whole entry): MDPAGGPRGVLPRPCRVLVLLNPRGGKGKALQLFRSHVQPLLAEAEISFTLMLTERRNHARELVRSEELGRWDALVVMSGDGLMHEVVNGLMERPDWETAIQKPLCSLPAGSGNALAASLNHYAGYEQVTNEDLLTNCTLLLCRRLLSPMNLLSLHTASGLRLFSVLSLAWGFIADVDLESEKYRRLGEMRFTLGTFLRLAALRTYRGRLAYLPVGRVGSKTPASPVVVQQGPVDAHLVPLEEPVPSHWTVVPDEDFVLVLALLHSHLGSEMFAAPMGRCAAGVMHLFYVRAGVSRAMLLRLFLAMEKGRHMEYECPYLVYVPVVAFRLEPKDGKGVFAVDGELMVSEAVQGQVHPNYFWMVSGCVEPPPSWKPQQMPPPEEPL

Mitogen-activated protein kinase 3 (Homo sapiens), sequence (P27361 whole entry): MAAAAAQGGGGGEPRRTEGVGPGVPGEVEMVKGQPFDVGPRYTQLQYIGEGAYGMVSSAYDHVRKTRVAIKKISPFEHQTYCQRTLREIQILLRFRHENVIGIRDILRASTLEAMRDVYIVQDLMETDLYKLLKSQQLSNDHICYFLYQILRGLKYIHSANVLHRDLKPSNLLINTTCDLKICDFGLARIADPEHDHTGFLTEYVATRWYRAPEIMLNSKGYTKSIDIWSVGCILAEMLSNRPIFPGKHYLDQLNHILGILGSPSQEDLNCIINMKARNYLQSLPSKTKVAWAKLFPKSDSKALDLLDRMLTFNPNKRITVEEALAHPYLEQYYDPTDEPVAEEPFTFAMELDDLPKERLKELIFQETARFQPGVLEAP
SRSF protein kinase 3 (Homo sapiens), sequence (Q9UPE1 whole entry): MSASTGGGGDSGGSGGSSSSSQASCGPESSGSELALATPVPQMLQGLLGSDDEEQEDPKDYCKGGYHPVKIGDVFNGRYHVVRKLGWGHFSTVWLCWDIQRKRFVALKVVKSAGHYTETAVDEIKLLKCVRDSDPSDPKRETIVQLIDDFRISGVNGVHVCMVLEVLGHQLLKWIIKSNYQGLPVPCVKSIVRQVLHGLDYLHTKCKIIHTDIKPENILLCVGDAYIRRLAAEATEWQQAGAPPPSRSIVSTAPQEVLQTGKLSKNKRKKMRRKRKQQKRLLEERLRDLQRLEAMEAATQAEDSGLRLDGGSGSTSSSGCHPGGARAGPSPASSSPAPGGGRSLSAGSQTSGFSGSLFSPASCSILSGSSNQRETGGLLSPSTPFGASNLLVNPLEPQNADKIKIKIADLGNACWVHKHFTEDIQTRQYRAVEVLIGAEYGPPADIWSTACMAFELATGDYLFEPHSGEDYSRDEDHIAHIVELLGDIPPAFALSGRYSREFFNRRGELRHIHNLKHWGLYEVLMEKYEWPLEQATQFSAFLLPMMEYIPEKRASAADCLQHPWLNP

Row | SMILES | inhibition [1] [%] | inhibition [2] [%] | inhibition [3] [%] | inhibition [4] [%] | inhibition [5] [%] | inhibition [6] [%] | inhibition [7] [%] | inhibition [8] [%] | inhibition [9] [%] | inhibition [10] [%] | inhibition [11] [%] | inhibition [12] [%] | inhibition [13] [%] | inhibition [14] [%] | inhibition [15] [%] | inhibition [16] [%] | inhibition [17] [%] | inhibition [18] [%] | inhibition [19] [%] | inhibition [20] [%]
1 | Fc1cccc(COc2ccc(Nc3ncnc4sc(-c5cccs5)cc34)cc2Cl)c1 | 1.8 | 0.46 | 0.83 | 0.93 | 1.59 | -0.98 | -0.33 | 1.26 | 0.64 | 0.6 | 0.86 | 0.18 | -1.11 | 0.9 | 4.07 | -0.78 | 2.29 | 0.44 | -0.43 | -1.15
2 | CCn1c(-c2nonc2N)nc2c(C#CC(C)(C)O)nc(CN3CCCC3)cc21 | 0.84 | -1.03 | -0.96 | 0.68 | -0.47 | -2.47 | 0.28 | 0.31 | -1.59 | 1.31 | 0.15 | -2.3 | -2.96 | -2.21 | -0.12 | 0.87 | 3.83 | -0.02 | -2.03 | 0.49
3 | CCn1c(-c2nonc2N)nc2ccncc21 | 1.29 | -2.05 | -2.78 | 2.59 | 3.78 | 2.84 | 2.34 | 0.59 | 0.17 | 2.32 | 1.43 | -3.78 | -6.35 | 0.03 | 1.86 | 2.2 | 2.13 | 4.46 | -4.32 | -1.27
4 | Cn1cc(C=C2C(=O)Nc3cccnc32)c2ccccc21 | 2.73 | -0.25 | -0.47 | 3.62 | 7.85 | 3.65 | 5.58 | -0.63 | 2.23 | 2.25 | 2.65 | -3.21 | -4.48 | 2.82 | 7.17 | 1.38 | 3.54 | 0.42 | 4.05 | -3.04
5 | CCn1c(-c2nonc2N)nc2cncc(C(=O)N3CCNCC3)c21 | 7.02 | 0.64 | -1.54 | 14.5 | 20.5 | 5.86 | 5.3 | 6.15 | 7.35 | 3.73 | 5.97 | -1.32 | -1.85 | 5.78 | 5.67 | 1.16 | 2.58 | -4.56 | – | -1.49
6 | CCCN1CCC(Oc2cc(Nc3nc(Nc4cccc(F)c4C(N)=O)c4cc[nH]c4n3)c(OC)cc2Cl)CC1 | 2.9 | 0.09 | 3.91 | 0.2 | 3.85 | 0.2 | 0.06 | 0.04 | -0.16 | -0.75 | 0.42 | -0.3 | -0.85 | -1.23 | -1.07 | -0.45 | 0.08 | 3.96 | -2.71 | 0.48
7 | CC1=C(C(=O)Nc2ccc3[nH]ncc3c2)C(c2ccc3ccccc3c2)CC(=O)N1 (configuration not stated) | 22.4 | 0.02 | -0.13 | 3.64 | 5.06 | -1.05 | 2.44 | 3.08 | 2.24 | -0.44 | 1.97 | -1.36 | 0.02 | 5.28 | 5.6 | 4.38 | 4.97 | -1.78 | 0.34 | 1.83
8 | Nc1nc(-c2ccc3c(c2)C(=Cc2cc(Br)c(O)c(Br)c2)C(=O)N3)cs1 | 1.82 | -2.97 | -1.79 | 1.75 | -0.33 | -2.08 | 2.83 | -2.1 | -1.28 | -1.72 | -1.45 | 1.08 | 1.39 | 0.41 | 24.5 | – | – | 36.1 | 71.6 | 2.04
9 | CC1=C(C(=O)Nc2ccc3[nH]ncc3c2)C(c2ccc(Cl)c(Cl)c2)CC(=O)N1 (configuration not stated) | 14.6 | -0.02 | 1.57 | 1.46 | 4.94 | 0.46 | 0.24 | -0.61 | 2.05 | -0.46 | 1.19 | -1.56 | -3.22 | -0.33 | -0.79 | 0.18 | 1.04 | 0.44 | -1.19 | 0.43
10 | COc1cccc(-n2ncc3c(N/N=C/c4cccc(F)c4)ncnc32)c1 | 0.85 | -2.57 | -3.83 | -0.34 | 5.39 | 3.19 | 0 | 2.14 | 6.21 | 4.04 | 2.67 | -1.75 | -2.37 | 2.47 | 4.79 | 2.15 | 5.82 | 2.02 | -7.13 | -0.37
11 | COc1ccc2cc(-c3c(-c4ccncc4)nc(-c4ccc([S+](C)[O-])cc4)n3C)ccc2c1 (configuration not stated) | 0.18 | -1.39 | -1.03 | 1.72 | 8.34 | 3.87 | 7.24 | -1.65 | 3.19 | 2.2 | 2.03 | -3.09 | -4.71 | 2.81 | 3.47 | 6.86 | 3.16 | -2.02 | -2.26 | 0.08
12 | NS(=O)(=O)c1cccc(-c2ccc3c(NC(=O)C4CC4)n[nH]c3c2)c1 | -0.05 | -0.57 | -6.73 | 6.37 | 9.34 | 1.5 | 5.3 | -0.02 | -0.14 | -0.74 | -1.58 | 1.47 | 1.47 | 2.99 | 3.6 | 7.35 | 8.71 | 1.29 | -3.98 | 0.58
13 | COc1cc2ncn(-c3cc(O[C@@H](C)c4ccccc4Cl)c(C(N)=O)s3)c2cc1OC | 3.07 | -3.53 | -0.07 | 6.72 | 7.39 | 3.1 | 2.35 | 4.76 | 3.82 | 3.18 | 3.72 | -2.61 | -2.08 | 4.55 | 11.5 | 2.44 | 10.6 | 3.29 | -6.07 | 1.31
14 | c1cnn2ncc(-c3ccnc(Nc4ccc5c(c4)OCCO5)n3)c2c1 | 12 | -0.61 | 1.61 | 7.07 | 13.3 | 3.66 | 9.95 | 4.89 | 16.3 | 0.48 | 6.13 | 0.05 | 2.88 | 7.25 | 30.2 | 4.69 | 26.1 | 1.98 | 9.37 | 1.6
